Experimental data published in PubChem BioAssay (NCATS).
Records with an inconclusive call do not appear. Active and inactive are the calls of the source. The call rests on the fitted dose curve; in most records, active means well fitted cell-killing curve with a large enough effect; inconclusive means small, poorly fitted or top-dose-only effect, or effect the other way; inactive means flat fitted curve, though single readings scatter.

Test system: CASKI
Experiment: Primary qHTS to identify gynecologic anti-cancer compounds using libraries of approved drugs and bioactive compounds (AID 1345084); further: nearly all actives have a fitted effect of over 55% in size
Conditions: Gynecologic cancer cell panel viability, ATPlite luminescence, 48 h; series mostly up to 57.5 µM; activity change, negative = cytotoxicity: at the top concentration
Summary of the method: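 Luminescence from the ATPlite ATP-monitoring reagent indicates viable cell number; lower signal means cytotoxicity. Cells received compound 16 h after seeding and were exposed for 48 h across five concentrations.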
On the % scale 0 is the no-effect control and ±100 the full control effect.

SMILES	activity change, negative = cytotoxicity
COc1cccc(Cn2ncc3c4sc(S(C)=O)cc4n(C)c3c2=O)c1 (stereo unspecified)	11.8% (inactive)
CC(C)CC(=O)O[C@@H]1O[C@H](CO)[C@@H](O[C@H]2O[C@H](C)[C@@H](N[C@H]3C=C(CO)[C@@H](O[C@H]4O[C@H](CO)[C@@H](O[C@H]5O[C@H](CO)[C@@H](O[C@H]6O[C@H](CO)[C@@H](O)[C@H](O)[C@H]6O)[C@H](O)[C@H]5O)[C@H](O)[C@H]4O)[C@H](O)[C@H]3O)[C@H](O)[C@H]2O)[C@H](O)[C@H]1O	2.85% [at 11.6 µM] (inactive)
COc1ccc(C2COc3cc(O)ccc3C2)c(O)c1OC (stereo unspecified)	-10.6% (inactive)
CCN1CCN(C(=O)N[C@@H](C(=O)N[C@@H]2C(=O)N3[C@@H]2SC(C)(C)[C@@H]3C(=O)O)c2ccccc2)C(=O)C1=O	-3.11% (inactive)
COc1ccc(/C=C/C(N)=O)cc1OC	0.137% (inactive)
N[C@@H](CC(=O)Nc1ccc(Oc2cc(F)c(F)cc2Br)cc1)C(=O)O	12.1% (inactive)
COc1cc(O)cc2c1C(=O)OC(C)C2 (stereo unspecified)	-1.45% (inactive)
COc1cc(/C=C/C(=O)O[C@@H]2C[C@](O)(C(=O)O)C[C@@H](O)[C@H]2O)ccc1O	9.51% [at 38.5 µM] (inactive)
Cc1cn(C[C@H](N)C(=O)O)c(=O)n(Cc2ccsc2C(=O)O)c1=O	10% (inactive)
CC(O)C1CCC2C3CCC4CC(OC5OC(C(=O)O)C(O)C(O)C5O)CCC4(C)C3CCC12C (stereo unspecified)	-7.48% (inactive)
C/C=C1/[C@H](O[C@@H]2O[C@H](CO)[C@@H](O)[C@H](O)[C@H]2O)OC=C2C(=O)O[C@@H]3C[C@@H](C(C)CO)[C@H](COC(=O)C[C@H]21)[C@H]3C (stereo partly specified)	5.93% [at 25.3 µM] (inactive)
COc1ccc(NC(=O)c2ccc(-c3ccc(C(N)=O)cc3C)cc2)cc1N1CCN(C)CC1	-7.36% (inactive)
Cc1cccc(-c2nn3c(c2-c2ccnc4ccc(C(N)=O)cc24)CCC3)n1	29.1% (inactive)
CC1(C)CC[C@]2(C(=O)OC3OC(CO)C(O)C(O)C3O)CC[C@]3(C)C(=CCC4[C@@]5(C)C[C@@H](O)[C@H](OC6OC(C(=O)O)C(O)C(O)C6O)C(C)(C)C5CC[C@]43C)[C@@H]2C1 (stereo partly specified)	3.29% [at 11.6 µM] (inactive)
O=C(NCC(=O)N1CCCC1)Nc1ccc2ccccc2c1	13.1% (inactive)
O=C(c1c2ccccc2cc2ccccc12)N1CCC(N2CCC[C@@H](C(=O)N3CCOCC3)C2)CC1	25.1% (inactive)

SMILES	activity change, negative = cytotoxicity
CC(C)c1ccc2c(c1)C(O)CC1C(C)(CO)CCCC21C (stereo unspecified)	2.05% (inactive)
C=CCc1cc(OC)c(OC(C)C(O)c2ccc(O)c(OC)c2)c(OC)c1 (stereo unspecified)	2.66% [at 38.5 µM] (inactive)
COc1cc(O)cc(O[C@@H]2O[C@H](CO)[C@@H](O[C@@H]3OC[C@](O)(CO)[C@H]3O)[C@H](O)[C@H]2O)c1OC	2.17% [at 25.3 µM] (inactive)
CC1(C)COC(=O)[C@@H]1O[C@@H]1O[C@H](CO)[C@@H](O)[C@H](O)[C@H]1O	-9.25% (inactive)
C[C@@H]1O[C@@H](O[C@H]2[C@@H]3C=CO[C@@H](O[C@@H]4O[C@H](CO)[C@@H](O)[C@H](O)[C@H]4O)[C@@H]3[C@@]3(CO)O[C@@H]23)[C@H](O)[C@H](O)[C@H]1OC(=O)/C=C/c1ccc(O)cc1	2.25% [at 25.3 µM] (inactive)
Cc1c(NC(=O)N2CCOCC2)ccc2c1c1ccccc1n2C(C)C	4.96% (inactive)
COC(=O)C1=COC(OC2OC(CO)C(O)C(O)C2O)C2C(COC(=O)/C=C/c3ccc(O)c(O)c3)C(O)C(O)C12 (stereo unspecified)	-0.406% [at 25.3 µM] (inactive)
O=C(OC[C@H]1O[C@H](O[C@]2(CO)O[C@H](CO)[C@@H](O)[C@@H]2O)[C@H](O)[C@@H](O)[C@@H]1O)c1ccc(O)cc1	9.3% [at 25.3 µM] (inactive)
C=CC(C)(O)C1CC2C3(C)CCCC(C)(C)C3C(O)C(O)C2(C)O1 (stereo unspecified)	3.37% [at 38.5 µM] (inactive)
CC1CC(=O)[C@]2(O)C(C(=O)OCCc3ccc(O)c(O)c3)=CO[C@@H](O[C@@H]3O[C@H](CO)[C@@H](O)[C@H](O)[C@H]3O)[C@H]12 (stereo partly specified)	-3.54% [at 25.3 µM] (inactive)
COc1cc(O)cc2c1C(=O)OC(C)CCCCCCC2 (stereo unspecified)	11.3% (inactive)
C=C(C)[C@H]1CC[C@]2(C(=O)O)CC[C@]3(C)C(CCC4[C@@]5(C)CCC(=O)C(C)(C)C5CC[C@]43C)C12 (stereo partly specified)	-7.91% [at 25.3 µM] (inactive)
OCC1OC(Oc2cc(O)cc(/C=C/c3ccc(OC4OC(CO)C(O)C(O)C4O)cc3O)c2)C(O)C(O)C1O (stereo unspecified)	-8.98% [at 25.3 µM] (inactive)
CC(C)[C@](O)(c1ccc2cc(OC(F)F)c(OC(F)F)cc2c1)c1cn[nH]n1	-1.07% (inactive)
C/C=C1/[C@H](O[C@@H]2O[C@H](CO)[C@@H](O)[C@H](O)[C@H]2O)OC=C(C(=O)OC)[C@H]1CC(=O)OCCc1ccc(OC(=O)C[C@@H]2C(C(=O)OC)=CO[C@@H](O[C@@H]3O[C@H](CO)[C@@H](O)[C@H](O)[C@H]3O)/C2=C/C)cc1	4.82% [at 11.6 µM] (inactive)
